Results published in PubChem BioAssay (NCATS).
Results filed as inconclusive are left out. Where a call stands in place of a potency, no number is given. The source made the active and inactive calls. Calls follow the shape of the dose curve; as a rule, active = well fitted inhibition curve with a large enough effect; inconclusive = small, poorly fitted or top-dose-only effect; inactive = no such curve, though single readings can be large or run the other way.
Potency is read from the fitted curve at half-maximal effect.

Assay: qHTS to identify inhibitors of the type 1 interferon - major histocompatibility complex class I in skeletal muscle: primary screen against the NCATS Mechanism Interrogation Plate v5.0 (MIPE) Libary (AID 1347411); also: nearly all actives have a fitted effect of over 65% in size
Conditions: iHSKM cells + IFN-b, HiBiT-tagged MHC-I luminescence, 24 h; series mostly up to 45.8 µM
In short: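 Cells were genome-edited human myoblasts carrying a HiBit tag on endogenous HLA-B. They were treated with IFN-beta (4.0 ng/ml) and titrated compounds (top 46 uM) for 24 hrs before lytic HiBiT detection.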
For `Cc1cc(-c2ncc(CC(=O)Nc3ccc(-c4cnccn4)cn3)cc2C)ccn1`, the Potency was “inactive”. For `C[C@H](c1ccc(F)cc1CCCC(=O)O)N(c1cc(F)ccc1F)S(=O)(=O)c1ccc(Cl)cc1`, the Potency was “inactive”. In the case of `Cc1cnc(-c2cc(N3CCN(C(=O)CCS(C)(=O)=O)CC3)ncc2Cl)c(C)c1`, the Potency was “inactive”. With `C[C@@]1(c2cc(-c3cncnc3)c(F)cc2F)CCSC(N)=N1` the Potency was “inactive”. With `CCC(C)SSc1ncc[nH]1` (configuration not stated) the Potency was “inactive”. With `O=C(O)CCNc1cc(N2CCc3ccccc3CC2)nc(-c2ccccn2)n1` the Potency was “inactive”. In the case of `CC(=O)NCCC(=O)N[C@@H](CCC(N)=O)C(=O)N[C@@H](CO)C(=O)N[C@@H](CCC(N)=O)C(=O)N[C@@H](CCC(N)=O)C(=O)N[C@H](C(=O)N[C@@H](Cc1ccccc1)C(=O)N[C@]1(C)CCCCCCC=CCCC[C@@](C)(C(=O)N[C@@H](CCC(N)=O)C(=O)N[C@@H](CC(N)=O)C(N)=O)NC(=O)[C@H](CC(C)C)NC(=O)[C@H](CC(C)C)NC(=O)[C@@H](CCCNC(=N)N)NC(=O)[C@H](Cc2c[nH]c3ccccc23)NC(=O)[C@H](CC(C)C)NC(=O)[C@H](CC(N)=O)NC1=O)[C@H](C)O`, the Potency was “inactive”. With `COc1ccc2c(c1)c(C1=C(c3c[nH]c4ccccc34)C(=O)NC1=O)cn2CCCN(C)C` the Potency was 20.8 µM (active). With `Nc1ncnc2c1ncn2[C@@H]1O[C@H](CO)[C@@H](O)[C@@H]1O` the Potency was “inactive”. In the case of `COc1ccc2nc3cc(Cl)ccc3c(Nc3cc(CN4CCCC4)c(O)c(CN4CCCC4)c3)c2n1`, the Potency was 18.6 µM (active). In the case of `COc1cccc(OC)c1-c1cc(C(=O)NC2(C(=O)O)C3CC4CC(C3)CC2C4)nn1-c1ccnc2cc(Cl)ccc12` (configuration not stated), the Potency was “inactive”. With `COC(=O)[C@H](c1ccccc1Cl)N1CCc2sccc2C1` the Potency was “inactive”. In the case of `O=C(O)CCC=CCC[C@@H]1[C@H](N2CCCCC2)[C@@H](O)C[C@@H]1OCc1ccc(-c2ccccc2)cc1`, the Potency was “inactive”. For `Cc1cn([C@@H]2C[C@@H](O)[C@H](CO)O2)c(=O)[nH]c1=O`, the Potency was “inactive”. For `O=C(O)c1ccc(O)c2ncc(N3CCOCC3)cc12`, the Potency was “inactive”. In the case of `COc1ccc(CCC(=O)Nc2nc3ccc(Cl)cc3s2)cc1OC`, the Potency was “inactive”. With `NCc1c[nH]c(=S)n1[C@H]1CCc2c(F)cc(F)cc2C1` the Potency was “inactive”. For `CNC(=O)c1cc(Oc2ccc(NC(=O)Nc3ccc(Cl)c(C(F)(F)F)c3)c(F)c2)ccn1`, the Potency was 23.4 µM (active). For `CN1CCC(COc2cnc(-c3cccc(Cn4nc(-c5cccc(C#N)c5)ccc4=O)c3)nc2)CC1`, the Potency was “inactive”. With `NC[C@H]1O[C@H](O[C@@H]2[C@@H](O)[C@@H](O[C@H]3O[C@H](CO)[C@@H](O)[C@H](N)[C@@H]3O)[C@H](N)C[C@@H]2N)[C@H](O)[C@@H](O)[C@H]1O` the Potency was “inactive”. With `O=C(O)c1nc(=O)[nH]c(=O)[nH]1` the Potency was “inactive”. In the case of `CC[C@H](C)C(=O)O[C@H]1C[C@H](O)C=C2C=C[C@H](C)[C@H](CC[C@@H](O)C[C@@H](O)CC(=O)O)[C@H]21`, the Potency was “inactive”. For `O=C(Nc1ccc(OC(F)(F)F)cc1)c1sccc1NCc1ccnc2ccccc12`, the Potency was “inactive”. For `c1ccc(CNc2nc(N3CCOc4ccccc43)nc3c2CCCC3)cc1`, the Potency was “inactive”. In the case of `CN[C@@H]1CN(c2ccc3c(=O)c(C(=O)O)cn(-c4nccs4)c3n2)C[C@@H]1OC`, the Potency was 5.09 µM (active). In the case of `CC[C@H](C=C[C@@H](C)[C@H]1CC[C@H]2[C@@H]3CC=C4C[C@@H](O)CC[C@]4(C)[C@@H]3CC[C@]12C)C(C)C`, the Potency was “inactive”. In the case of `CCCCc1ccc(NS(=O)(=O)c2ccc(C)c(C(=O)N3CCN(c4cccc(C)c4C)CC3)c2)cc1`, the Potency was “inactive”. In the case of `CCN(CCO)CCCOc1ccc2c(Nc3cc(CC(=O)Nc4cccc(F)c4)[nH]n3)ncnc2c1`, the Potency was “inactive”. In the case of `CCOC(=O)N1c2ccc(C(F)(F)F)cc2[C@@H](N(Cc2cc(C(F)(F)F)cc(C(F)(F)F)c2)C(=O)OC)C[C@H]1CC`, the Potency was “inactive”. In the case of `O=C(NC[C@H](O)CO)c1ccncc1Nc1ccc(I)cc1F`, the Potency was “inactive”. With `CCOc1ccccc1N=Nc1c(C)[nH]n(-c2nc(-c3ccccc3)cs2)c1=O` the Potency was “inactive”. In the case of `Cc1cccc(-c2[nH]c(C(C)(C)C)nc2-c2ccc3c(c2)OCO3)n1`, the Potency was “inactive”.
